From PubChem
Most compounds without a hit are left out; they make up all but 3.8% or so of the library.
PAFAH1B2 FP inh – PAFAH1B2 enzyme inhibitors, primary screen, biochemical, fluorescence polarization, human. recombinant PAFAH1B2, FP-rhodamine activity probe. hit rate 1.2% among 340,000. inhibition, % at 3.39 µM. Platelet-activating factor acetylhydrolase IB subunit alpha2 (Homo sapiens), P68402;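 active means inhibition above the mean of all tested compounds plus 3 SD, cut at about 24% in these data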;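 further: 0% = enzyme with DMSO and 100% = wells lacking PAFAH1B2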
Pemphigus Ab inh – inhibitors of pemphigus antibody binding to DSG3, primary screen, biochemical, bead-based, flow cytometry, scFv-GFP. hit rate 0.48% among 310,000. Desmoglein-3 (Homo sapiens), P32926. binding (percent of control), % at 10 µM. DSG3-coupled beads, scFv-anti-DSG3-GFP binding; stronger effect = lower value;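 active means binding more than 3 SD below its plate's average and above zero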
Target sequence (P32926 whole entry, looked up): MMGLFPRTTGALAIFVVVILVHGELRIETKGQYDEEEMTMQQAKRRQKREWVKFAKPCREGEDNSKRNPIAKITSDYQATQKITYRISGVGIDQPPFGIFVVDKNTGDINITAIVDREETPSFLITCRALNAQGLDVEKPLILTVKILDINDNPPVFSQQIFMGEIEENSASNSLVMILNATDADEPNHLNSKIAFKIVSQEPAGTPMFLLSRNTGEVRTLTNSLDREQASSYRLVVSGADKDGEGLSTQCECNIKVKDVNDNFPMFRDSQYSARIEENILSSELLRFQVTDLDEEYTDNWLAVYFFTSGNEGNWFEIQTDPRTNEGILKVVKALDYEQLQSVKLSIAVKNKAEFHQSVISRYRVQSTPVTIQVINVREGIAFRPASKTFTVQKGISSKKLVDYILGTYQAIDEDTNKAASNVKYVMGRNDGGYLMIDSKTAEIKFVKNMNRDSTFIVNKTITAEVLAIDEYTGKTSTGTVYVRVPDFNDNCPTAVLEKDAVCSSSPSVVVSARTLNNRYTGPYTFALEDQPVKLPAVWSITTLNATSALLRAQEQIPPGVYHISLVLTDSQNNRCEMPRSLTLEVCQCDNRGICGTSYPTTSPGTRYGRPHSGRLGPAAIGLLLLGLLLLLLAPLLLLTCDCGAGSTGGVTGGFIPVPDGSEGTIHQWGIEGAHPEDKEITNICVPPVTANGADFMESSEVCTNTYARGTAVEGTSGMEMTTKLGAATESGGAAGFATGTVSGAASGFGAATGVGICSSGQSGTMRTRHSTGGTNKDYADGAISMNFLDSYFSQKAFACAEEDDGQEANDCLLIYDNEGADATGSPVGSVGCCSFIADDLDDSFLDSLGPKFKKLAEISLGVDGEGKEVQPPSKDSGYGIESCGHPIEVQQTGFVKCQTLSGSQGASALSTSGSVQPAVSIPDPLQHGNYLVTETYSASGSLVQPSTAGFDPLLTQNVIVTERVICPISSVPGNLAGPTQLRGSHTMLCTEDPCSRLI
pPAFAH FP inh – pPAFAH enzyme inhibitors, primary screen, biochemical, fluorescence polarization, human; Platelet-activating factor acetylhydrolase (Homo sapiens), Q13093; recombinant pPAFAH, FP-rhodamine probe fluorescence polarization; inhibition, % at 3.39 µM; hit rate 1.5% among 330,000; AID 463082, 2010;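 active means inhibition above the mean inhibition across the screen plus 3 SD, cut at about 25% in these data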;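 further: inhibitors block binding of the rhodamine activity-based probe so polarization drops; 0% = enzyme with DMSO and 100% = wells lacking pPAFAH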
PAFAH1B3 FP inh – PAFAH1B3 enzyme inhibitors, primary screen, biochemical, fluorescence polarization, human | recombinant PAFAH1B3, FP-rhodamine probe | inhibition, % at 3.39 µM | hit rate 0.28% among 340,000 | AID 492972, 2010;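 active means inhibition above the screen-wide average of all tested compounds plus 3 SD, cut at about 25% in these data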;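 further: 0% = enzyme with DMSO only and 100% = wells lacking PAFAH1B3 protein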
PfM18AAP inh – PfM18AAP inhibitors, malaria aminopeptidase, primary screen, biochemical, QFRET, recombinant enzyme; M18 aspartyl aminopeptidase (Plasmodium falciparum 3D7); H-Glu-NHMec fluorogenic cleavage; inhibition, % at 7.35 µM; hit rate 1.2% among 290,000; AID 1822, 2009;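 active means inhibition above the campaign mean inhibition over all tested compounds plus 3 SD, cut at about 28% in these data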;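 further: 0% = plate median of test compound wells and 100% = 2 mM ZnCl2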
PAFAH2 FP inh – PAFAH2 enzyme inhibitors, primary screen, biochemical, fluorescence polarization, human. Platelet-activating factor acetylhydrolase 2, cytoplasmic (Homo sapiens), Q99487. recombinant PAFAH2, FP-rhodamine activity probe. inhibition, % at 3.39 µM. hit rate 0.99% among 340,000. AID 492956, 2010;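 active means inhibition above the mean over all tested compounds plus 3 SD, cut at about 30% in these data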;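 further: inhibitors block probe labeling of enzyme so polarization drops; 0% = enzyme with DMSO and 100% = wells lacking PAFAH2 protein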
* marks the source's active call; other numbers are inactive results; nt = no result shown.

SMILES	PAFAH1B2 FP inh	Pemphigus Ab inh	pPAFAH FP inh	PAFAH1B3 FP inh	PfM18AAP inh	PAFAH2 FP inh
CC(C)c1ccc(C(=O)COC(=O)C(O)c2ccccc2)cc1 (centres undefined)	13	118	29*	7	nt	9
CC[C@@]1(C(=O)OC)N[C@H](CN(C)C(=O)c2ccc(C)cc2)[C@@H]2C(=O)N(Cc3ccccc3)C(=O)[C@@H]21	5	93	1	3	nt	3
O=C(NCC(c1ccco1)N1CCCCC1)c1cccc(NS(=O)(=O)c2ccc(Br)cc2)c1 (centres undefined)	30*	104	11	4	nt	-8
O=c1[nH]cnc2c1c(-c1ccccc1)cn2-c1ccc(Br)cc1	-3	99	27*	-1	1	-1
O=C(NCC1CCCO1)c1cccc(S(=O)(=O)Nc2ccc(SC(F)F)cc2)c1 (centres undefined)	-2	103	34*	5	nt	5
COc1ccccc1NC(=O)COC(=O)/C=C/c1ccccc1[N+](=O)[O-]	3	108	26*	8	0	12
Nc1c(C(=O)Nc2cccc(F)c2)nnn1-c1cccc(C(F)(F)F)c1	2	93*	3	2	-17	-6
O=C1CCCC/C1=C\Nc1ccc(O)cc1	0	101	26*	5	25	4
CC(C)(C)c1ccc(OCCCC(=O)NC2=NCCS2)cc1	2	-19*	9	5	-9	2
Cc1cc(C)c(S(=O)(=O)N2CCN(c3ccccn3)CC2)c(C)c1	3	90	nt	7	nt	-3
COc1cc(NC(=O)Nc2ccc(Cl)c(Cl)c2)c(C(=O)O)cc1OC	25*	101	30*	4	-3	14
O=C(Nc1ccc(-c2nc3ccccc3o2)cc1)c1ccc(N2C(=O)C3C4C=CC(C4)C3C2=O)cc1 (centres undefined)	-9	55*	-15	-22	5	-22
CCOc1ccccc1OCCCC(=O)N1CCN(S(=O)(=O)c2ccc(C)cc2C)CC1	3	101	5	3	nt	-2
O=C1OC(/C(=C\Nc2ccc(F)cc2F)[N+](=O)[O-])c2ccccc21 (centres undefined)	1	97	-3	-2	47*	7
O=C(CSc1nnnn1-c1ccccc1F)Nc1nc2ccccc2s1	-12	121	1	-10	1	-22
Cc1ccc(C2C(C(=O)O)c3ccccc3C(=O)N2C)c(C)c1 (centres undefined)	5	128	-2	4	5	6
COc1cc(/C=C2\SC(=S)N(NC(=O)c3cccnc3)C2=O)ccc1O	-89	98	-97	-134	6	-185
CN(c1ccccc1C(=O)Nc1ccccc1-c1ccccc1)S(C)(=O)=O	21	113	nt	1	-2	2
CCC1(C)N(O)C(C)(C)C(c2ccc(F)cc2)=[N+]1[O-] (centres undefined)	5	93	2	7	29*	-3
O=C1CS/C(=N/N=C/c2ccncc2)N1	nt	81*	-2	nt	1	nt
O=C(Nc1cc(Cl)ccc1Oc1ccccc1)c1ccccc1F	-2	97	8	2	0	15
Cc1ccc(NC(=O)COC(=O)CC2CCCC2)cc1Cl	-4	114	18	7	2	68*
O=C(NC12CC3CC(CC(C3)C1)C2)c1cccnc1	8	98	2	-2	4	1
O=C(CCNS(=O)(=O)c1ccc(Cl)cc1)N1CCCCCC1	27*	nt	12	-4	3	2
COc1ccccc1CNC(=O)c1cccc2c1C(=O)N(Cc1cccnc1)C2	1	102	-4	4	1	4
SMILES	PAFAH1B2 FP inh	Pemphigus Ab inh	pPAFAH FP inh	PAFAH1B3 FP inh	PfM18AAP inh	PAFAH2 FP inh
Cc1cc(C)cc(N(CCC#N)C(=O)CSc2nc3ccccc3c(=O)[nH]2)c1	0	94	-3	13	nt	2
Nc1c(N2CCOCC2)cc(Cl)c2nonc12	-2	87	5	1	6	-2
CCOC(=O)c1sc(Nc2nc3c(F)cccc3s2)cc1C	0	78*	2	8	0	-4
C[C@H](CO)N1C[C@H](C)[C@@H](CN(C)C(=O)Cc2ccccc2)OCCCC[C@H](C)Oc2ccc(NC(=O)NC3CCCCC3)cc2C1=O	nt	103	nt	nt	nt	nt
CC(C)(C)OC(=O)N1Cc2ccccc2C[C@H]1C(=O)NCC(=O)NC1CCCCC1	6	100	3	4	-1	3
CCCc1cc(=O)n2[nH]c(C)cc2n1	2	83*	-1	4	7	2
Cn1ncc([N+](=O)[O-])c1C(=O)Nc1ccccc1C#N	nt	101	nt	nt	nt	nt
O=C(COc1cccnc1[N+](=O)[O-])c1ccc(Cl)s1	4	93	31*	9	32*	18
CC1=C(C(=O)Nc2cc(C(=O)N3CCN(c4ccc(Cl)cc4)CC3)ccc2C)SCCO1	nt	100	nt	nt	nt	nt
C=CCOc1ccc(C2C3=C(CCCC3=O)N(CC(=O)O)C3=C2C(=O)CCC3)cc1OCC	2	98	5	6	-2	2
O=C(CCn1nc(-c2ccc(Cl)cc2)c2ccccc2c1=O)NN1CCOCC1	nt	82*	1	nt	3	nt
CCOC(=O)c1cnc2c(ccc3ccccc32)c1N	1	112	3	-2	-3	-20
CC(CNC(=O)CN1C(=O)NC2(CCOc3ccccc32)C1=O)c1ccccc1 (centres undefined)	28*	nt	-4	4	nt	-6
CCN(CC)CCn1c(NS(=O)(=O)c2ccc(C)cc2)nc2ccccc21	-1	139	-5	2	nt	0
COc1ccc(CCC(=O)OCc2csc(CC(=O)Nc3ccccc3C)n2)cc1	3	nt	9	-4	-16	7
CC1CCN(S(=O)(=O)c2ccc3c(c2)CCN3C(=O)CCC(=O)O)CC1	26*	98	2	11	6	1
COc1cc(/C=N/Nc2cccc3cccnc23)cc(OC)c1O	3	93	21	13	30*	12
CCCCC(=O)Nc1nnc(SCC(=O)NCC2CCCO2)s1 (centres undefined)	1	98	-2	-5	nt	2
O=c1c2cc(Br)ccc2[nH]c(=S)n1Cc1ccccc1	8	94	26*	10	6	1
Oc1c(/C=N/Nc2cccc3cccnc23)ccc2ccccc12	3	102	30*	3	10	-18
CCOc1ccccc1OCCCC(=O)N1CCN(S(=O)(=O)c2ccc(C)cc2)CC1	29*	99	2	15	-7	6
C/C(=N/OC(=O)C1CC12CCC2)c1ccc(Br)cc1 (centres undefined)	52*	107	5	5	-3	51*
